Measured values from PubChem BioAssay (Tox21).
Values joined by “and” are separate entries in the source; they are usually repeats but may differ in a detail not shown here. Equal entries are not always repeated. Active and inactive are the calls of the source. Unless noted, the call rests on the fitted dose curve; in most records, active means well fitted curve in the direction sought with a large enough effect in the repeat runs; inconclusive means weak or mixed curves; inactive means no such curve, though single readings can be large; an effect the other way counts as inactive or inconclusive.

Assays:
[1] = qHTS assay to identify small molecule antagonists of the glucocorticoid receptor (GR) signaling pathway - cell viability counter screen (AID 720693); further: nearly all actives have a fitted effect of over 55% in size; further: potency means the concentration at half of the fitted maximal effect
[2] = qHTS assay for identifying genotoxic compounds that show differential cytotoxicity against isogenic chicken DT40 cell lines with known DNA damage response pathways - wild type cell line (AID 743012); further: nearly all actives have a fitted effect of over 60% in size; further: potency means the concentration at half of the fitted maximal effect
Summary of the method: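 300 wt DT40 cells/well; cpd (DMSO) pintool-transferred after ~0.5 h at 37 C/5% CO2; 40 h incubation; CellTiter-Glo added, 30 min RT; luminescence read.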

[3] = qHTS assay for identifying genotoxic compounds that show differential cytotoxicity against isogenic chicken DT40 cell lines with known DNA damage response pathways - Rad54/Ku70 mutant cell line (AID 743015); further: nearly all actives have a fitted effect of over 60% in size; further: potency means the concentration at half of the fitted maximal effect
[4] = qHTS assay to identify small molecule antagonists of the androgen receptor (AR) signaling pathway - cell viability counter screen (AID 743033; further: nearly all actives have a fitted effect of over 45% in size)
[5] = target: Androgen receptor (Homo sapiens) (UniProt P10275); assay: qHTS assay to identify small molecule antagonists of the androgen receptor (AR) signaling pathway (AID 743035; active means well fitted inhibition curve with a large enough effect in the signal ratio in the repeat runs, not every such curve was filed as active; inconclusive means weak or mixed curves, or effect the other way; inactive means no such curve, though single readings can be large or run the other way; the % refers to the signal ratio)
Androgen receptor (Homo sapiens), sequence (P10275 whole entry, looked up): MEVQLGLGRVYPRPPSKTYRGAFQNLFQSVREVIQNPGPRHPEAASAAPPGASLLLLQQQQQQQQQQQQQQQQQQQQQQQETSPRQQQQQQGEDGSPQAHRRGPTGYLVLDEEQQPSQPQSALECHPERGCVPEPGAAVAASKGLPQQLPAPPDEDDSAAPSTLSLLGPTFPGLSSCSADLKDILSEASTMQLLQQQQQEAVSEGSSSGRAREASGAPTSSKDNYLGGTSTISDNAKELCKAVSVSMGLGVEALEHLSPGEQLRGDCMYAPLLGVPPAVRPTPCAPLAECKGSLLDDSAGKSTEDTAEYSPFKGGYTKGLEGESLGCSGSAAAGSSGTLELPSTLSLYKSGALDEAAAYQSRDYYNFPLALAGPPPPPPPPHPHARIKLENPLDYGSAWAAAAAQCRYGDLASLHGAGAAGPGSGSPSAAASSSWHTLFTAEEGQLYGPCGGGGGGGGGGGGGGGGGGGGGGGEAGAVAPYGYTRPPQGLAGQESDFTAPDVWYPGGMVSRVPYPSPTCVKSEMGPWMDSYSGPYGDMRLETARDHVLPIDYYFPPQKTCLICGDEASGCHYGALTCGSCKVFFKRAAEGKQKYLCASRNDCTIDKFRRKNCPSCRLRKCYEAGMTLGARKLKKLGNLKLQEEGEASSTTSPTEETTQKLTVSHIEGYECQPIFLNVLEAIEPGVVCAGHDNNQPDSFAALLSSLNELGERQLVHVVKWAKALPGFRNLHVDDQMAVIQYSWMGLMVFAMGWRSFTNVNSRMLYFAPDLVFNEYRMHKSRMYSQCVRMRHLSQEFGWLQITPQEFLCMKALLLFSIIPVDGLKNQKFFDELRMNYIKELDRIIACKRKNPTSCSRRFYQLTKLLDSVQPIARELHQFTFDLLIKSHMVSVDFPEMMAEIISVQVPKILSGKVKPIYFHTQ
Summary of the method: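 In this cell-based reporter screen, compounds were tested in concentration series against R1881-activated HEK293 cells expressing beta-lactamase under UAS control; after 16 h at 37C, FRET substrate was added and fluorescence read 2 h later.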

[6] = qHTS assay to identify small molecule antagonists of the androgen receptor (AR) signaling pathway using the MDA cell line - cell viability counter screen (AID 743041; further: nearly all actives have a fitted effect of over 45% in size)
Summary of the method: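 qHTS viability read-out; MDA-kb2 AR-luc; R1881-stimulated; 16 h exposure at 37C, 0% CO2; CellTiter-Fluor, 30 min; fluorescence intensity.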

[7] = target: Androgen receptor (Homo sapiens) (UniProt P10275); assay: qHTS assay to identify small molecule antagonists of the androgen receptor (AR) signaling pathway using the MDA cell line (AID 743042; further: nearly all actives have a fitted effect of over 55% in size)
Summary of the method: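 MDA-kb2 cells (human breast carcinoma, stably carrying an MMTV-luciferase reporter responsive to AR and GR) were plated at 3,000 cells/well and preincubated 5 hr at 37C, then given compound plus R1881 agonist for 16 h. ONE-Glo luminescence was read.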

[8] = qHTS assay to identify small molecule antagonists of the thyroid receptor (TR) signaling pathway - cell viability counter screen (AID 743064); further: nearly all actives have a fitted effect of over 50% in size; further: potency means the concentration at half of the fitted maximal effect
Summary of the method: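 GH3.TRE-Luc rat pituitary cells dosed after 4 hr plating, co-stimulated with T3 at 1 nM final, incubated 23.5 h at 37 C. Viability measured in the same wells by CellTiter-Fluor fluorescence after 30 min further at 37 C.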

[9] = qHTS assay to identify small molecule antagonists of the thyroid receptor (TR) signaling pathway (AID 743065); further: nearly all actives have a fitted effect of over 55% in size; further: potency means the concentration at half of the fitted maximal effect
Summary of the method: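 GH3.TRE-Luc rat pituitary cells carrying two TR response elements driving luciferase were plated for 4 h, given compound plus 1 nM T3 (final), and incubated 23.5 h at 37 C. ONE-Glo luminescence measured reporter inhibition; CellTiter-Fluor fluorescence tracked cytotoxicity.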

[10] = test system: thyroid hormone receptor (rat, GH3 cells); assay: qHTS assay to identify small molecule agonists of the thyroid receptor (TR) signaling pathway (AID 743066; calls by dose curve; further: potency means the concentration at half of the fitted maximal effect)
[11] = qHTS assay to identify small molecule antagonists of the estrogen receptor alpha (ER-alpha) signaling pathway - cell viability counter screen (AID 743074; calls by dose curve; further: nearly all actives have a fitted effect of over 45% in size; further: potency means the concentration at half of the fitted maximal effect)
Aromatase (Homo sapiens) = Aromatase (Homo sapiens) (UniProt P11511); assay: qHTS assay to identify aromatase inhibitors (AID 743083); further: nearly all actives have a fitted effect of over 55% in size; further: potency means the concentration at half of the fitted maximal effect
Aromatase (Homo sapiens), sequence (P11511 whole entry, looked up): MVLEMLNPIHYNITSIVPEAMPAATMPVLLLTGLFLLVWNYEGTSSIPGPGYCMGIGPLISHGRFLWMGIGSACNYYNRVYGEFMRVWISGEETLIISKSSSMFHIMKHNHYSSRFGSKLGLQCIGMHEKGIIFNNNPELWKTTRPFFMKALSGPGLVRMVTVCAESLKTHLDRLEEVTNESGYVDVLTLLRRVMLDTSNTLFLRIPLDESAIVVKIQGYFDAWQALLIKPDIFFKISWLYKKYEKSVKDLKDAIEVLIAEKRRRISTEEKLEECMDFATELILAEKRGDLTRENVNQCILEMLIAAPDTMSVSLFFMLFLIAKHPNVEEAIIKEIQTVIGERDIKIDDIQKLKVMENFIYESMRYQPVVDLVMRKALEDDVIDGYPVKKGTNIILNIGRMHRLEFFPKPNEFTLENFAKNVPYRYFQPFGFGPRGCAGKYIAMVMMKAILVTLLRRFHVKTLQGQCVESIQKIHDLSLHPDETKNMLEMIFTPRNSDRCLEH

[12] = qHTS assay for identifying genotoxic compounds that show differential cytotoxicity against isogenic chicken DT40 cell lines with known DNA damage response pathways - Rev3 mutant cell line (AID 743014); further: nearly all actives have a fitted effect of over 55% in size; further: potency means the concentration at half of the fitted maximal effect
[13] = target: Androgen receptor (Homo sapiens) (UniProt P10275); assay: qHTS assay to identify small molecule agonists of the androgen receptor (AR) signaling pathway (AID 743036; active means well fitted activation curve with a large enough effect in the signal ratio in the repeat runs, with a control signal flat, not every such curve was filed as active; inconclusive means weak or mixed curves, or effect the other way; inactive means no such curve, though single readings can be large or run the other way; the % refers to the signal ratio)
Summary of the method: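 AR-UAS-bla HEK293 cells, plated 4 h before dosing, were treated with compound for 16 h at 37C. beta-Lactamase reporter read after 2 h with LiveBLAzer B/G FRET substrate at room temperature.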

[14] = target: Androgen receptor (Homo sapiens) (UniProt P10275); assay: qHTS assay to identify small molecule agonists of the androgen receptor (AR) signaling pathway using the MDA cell line (AID 743040; further: nearly all actives have a fitted effect of over 20% in size; further: potency means the concentration at half of the fitted maximal effect)
Summary of the method: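 Agonist activity is measured as luciferase luminescence in human MDA-kb2 cells whose MMTV reporter responds to both AR and GR. Compounds in DMSO incubate 16 h at 37C, 0% CO2, and ONE-Glo is read after 30 min.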

[15] = qHTS assay to identify small molecule antagonists of the estrogen receptor alpha (ER-alpha) signaling pathway using the BG1 cell line - cell viability counter screen (AID 743081);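 further: compound given together with 17beta-estradiol as the ER stimulus; nearly all actives have a fitted effect of over 45% in size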
[16] = target: Estrogen receptor (Homo sapiens) (UniProt P03372); assay: qHTS assay to identify small molecule antagonists of the estrogen receptor alpha (ER-alpha) signaling pathway (AID 743069; active means well fitted curve in the direction sought with a large enough effect in the signal ratio in the repeat runs, not every such curve was filed as active; inconclusive means weak or mixed curves, or effect the other way; inactive means no such curve, though single readings can be large or run the other way; the % refers to the signal ratio; further: potency means the concentration at half of the fitted maximal effect)
Estrogen receptor (Homo sapiens), sequence (P03372 whole entry, looked up): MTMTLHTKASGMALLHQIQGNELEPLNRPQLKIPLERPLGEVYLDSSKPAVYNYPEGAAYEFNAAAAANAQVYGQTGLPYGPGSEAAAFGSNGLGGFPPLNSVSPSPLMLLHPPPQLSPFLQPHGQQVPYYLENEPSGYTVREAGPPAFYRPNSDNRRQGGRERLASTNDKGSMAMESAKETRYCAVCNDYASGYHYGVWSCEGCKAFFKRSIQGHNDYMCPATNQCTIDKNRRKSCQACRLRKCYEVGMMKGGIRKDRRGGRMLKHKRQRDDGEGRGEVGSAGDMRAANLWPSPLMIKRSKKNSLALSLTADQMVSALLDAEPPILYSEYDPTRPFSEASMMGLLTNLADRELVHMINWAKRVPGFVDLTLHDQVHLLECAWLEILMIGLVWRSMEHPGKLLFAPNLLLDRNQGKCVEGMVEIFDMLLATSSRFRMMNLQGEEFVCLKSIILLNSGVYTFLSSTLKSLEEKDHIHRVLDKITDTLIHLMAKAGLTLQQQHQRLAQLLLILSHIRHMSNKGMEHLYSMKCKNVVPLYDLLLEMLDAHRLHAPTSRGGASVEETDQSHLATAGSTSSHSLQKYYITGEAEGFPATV
Summary of the method: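 Screening used a UAS-driven beta-lactamase reporter integrated into HEK293 cells expressing ER-alpha, stimulated with 17beta-estradiol alongside test compounds over 18 hr at 37C; signal came from LiveBLAzer B/G FRET fluorescence.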

[17] = target: Estrogen receptor (Homo sapiens) (UniProt P03372); assay: qHTS assay to identify small molecule agonists of the estrogen receptor alpha (ER-alpha) signaling pathway using the BG1 cell line (AID 743079); conditions: BG1Luc4E2 cells, ERE-luciferase agonist, 22 h; further: nearly all actives have a fitted effect of over 20% in size; further: potency means the concentration at half of the fitted maximal effect
[18] = target: Estrogen receptor (Homo sapiens) (UniProt P03372); assay: qHTS assay to identify small molecule agonists of the estrogen receptor alpha (ER-alpha) signaling pathway (AID 743075; calls by dose curve; further: potency means the concentration at half of the fitted maximal effect); conditions: HEK293 ER-alpha-UAS-bla, beta-lactamase FRET ratio, 18 h; activation: at 70.1 µM (top of the series)
[19] = qHTS assay to identify small molecule antagonists of the estrogen receptor alpha (ER-alpha) signaling pathway using the BG1 cell line (AID 743080; calls by dose curve;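 further: BG1 cells stimulated with 17beta-estradiol alongside compound; nearly all actives have a fitted effect of over 25% in size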; further: potency means the concentration at half of the fitted maximal effect)
Summary of the method: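 Luminescence from a 4×ERE-luciferase reporter in BG1-Luc-4E2 cells served as read-out. Cells, pre-cultured 5 days in stripped-serum phenol-red-free medium, were exposed to compound with 17beta-estradiol co-stimulation for 21.5 h at 37 C.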
On the % scale 0 is the no-effect control and ±100 the full control effect.

CC(C)(C)CC(C)(C)c1ccc(O)c(Cc2ccc(Cl)cc2Cl)c1
active: Potency [1] 10.7 µM | Potency [2] 26.6 µM | Potency [3] 26.6 µM | Potency [8] 6.68 µM | Potency [9] 6.68 µM | Potency [10] 2.11 µM | Potency [11] 23.9 µM
inactive: Potency [4] | Potency [5] | Potency [6] | Potency [7] | Potency (Aromatase (Homo sapiens))

Oc1ccc2c(c1)-c1ccccc1C2
inactive: Potency [1] | Potency [13] | Potency [14] | Potency [6] | Potency [7] | Potency [8] | Potency [10] | Potency [11] | Potency [15]
active: Potency [12] 54.5 µM

CCOc1ccc2nc3cc(N)ccc3c(N)c2c1
inactive: Potency [1] | Potency [4] | Potency [6] | Potency [10] | Potency [16] | Potency [11] | activation ([17]; at 70.3 µM (top of the series)) -22.3%
active: Potency [12] 26.6 µM | Potency [3] 26.6 µM

CN1CCN(CCC(=O)N2c3ccccc3Sc3ccc(C(F)(F)F)cc32)CC1
inactive: Potency [4] | Potency [5] | Potency [13] | Potency [14] | Potency [7] | Potency [16] | Potency [18] | activation ([17]; at 70.3 µM (top of the series)) -0.0617% | Potency [19] | Potency (Aromatase (Homo sapiens))
active: Potency [2] 16.8 µM | Potency [12] 13.3 µM | Potency [3] 21.1 µM | Potency [8] 11.9 µM | Potency [9] 26.6 µM

CC[C@@]1(O)C(=O)OCc2c1cc1n(c2=O)Cc2cc3c(CN(C)C)c(O)ccc3nc2-1
active: Potency [2] 1.33 µM | Potency [12] 1.19 µM | Potency [3] 0.841 µM | Potency [9] 2.37 µM | Potency [16] 12 µM [inconclusive] | Potency [19] 7.5 µM | Potency (Aromatase (Homo sapiens)) 5.31 µM
inactive: Potency [1] | Potency [10] | Potency [11] | Potency [18]

C=C(C)C(=O)OCC[N+](C)(C)C
inactive: Potency [1] | Potency [5] | Potency [13] | Potency [14] | Potency [6] | Potency [7] | Potency [10] | Potency [11] | Potency [15] | Potency (Aromatase (Homo sapiens))
active: Potency [3] 38.4 µM | Potency [8] 60.9 µM

O=c1[nH]cnc2nc[nH]c12
inactive: Potency [1] | Potency [12] | Potency [3] | Potency [4] | Potency [6] | Potency [8] | Potency [9] | Potency [10] | Potency [16] | Potency [11] | Potency [18] | activation ([17]; at 70.3 µM (top of the series)) 8.82% | Potency [19] | Potency [15] | Potency (Aromatase (Homo sapiens))

NNc1nc(-c2ccc(N)cc2)cs1
inactive: Potency [1] | Potency [10] | Potency [11] | Potency [18] | activation ([17]; at 70.3 µM (top of the series)) -1.53% | Potency [19]
active: Potency [2] 17.2 µM | Potency [12] 21.7 µM | Potency [3] 10.9 µM

CC(=O)SC[C@@H](Cc1ccccc1)C(=O)NCC(=O)OCc1ccccc1
inactive: Potency [1] | Potency [2] | Potency [3] | Potency [6] | Potency [8] | Potency [9] | Potency [10] | Potency [16] | Potency [11] | Potency [18] | activation ([17]; at 32.5 µM (top of the series)) 3.92% | Potency [19] | Potency (Aromatase (Homo sapiens))

NC(=O)NS(=O)(=O)c1ccc(N)cc1
inactive: Potency [1] | Potency [2] | Potency [3] | Potency [6] | Potency [8] | Potency [9] | Potency [10] | Potency [16] | Potency [11] | Potency [18] | Potency [19] | Potency (Aromatase (Homo sapiens))

Cc1cc(O)c2ccccc2c1O
active: Potency [2] 29.8 µM | Potency [3] 29.8 µM | Potency [9] 33.5 µM
inactive: Potency [1] | Potency [5] | Potency [6] | Potency [7] | Potency [16] | Potency [11] | activation ([17]; at 70.3 µM (top of the series)) -13.8% | Potency [15] | Potency (Aromatase (Homo sapiens))

O=C(c1ccc(O)cc1O)c1ccc(O)cc1O
inactive: Potency [1] | Potency [2] | Potency [4] | Potency [6] | Potency [8] | Potency [10] | Potency [16] | Potency [11] | Potency [19] | Potency [15] | Potency (Aromatase (Homo sapiens))
active: Potency [9] 30.7 µM and 54.5 µM | Potency [18] 11 µM [inconclusive] and 9.77 µM [inconclusive] | Potency [17] 4.33 µM and 15.4 µM

C[C@@H]1C[C@H]2[C@@H]3CCC4=CC(=O)C=C[C@]4(C)[C@@]3(Cl)[C@@H](O)C[C@]2(C)[C@@]1(OC(=O)c1ccco1)C(=O)CCl
active: Potency [2] 12.7 µM | Potency [14] 0.9 nM
inactive: Potency [1] | Potency [4] | Potency [7] | Potency [10] | Potency [11] | Potency [15] | Potency (Aromatase (Homo sapiens))

Cc1cc(=O)oc2cc(N(C)C)ccc12
inactive: Potency [1] | Potency [4] | Potency [9] | Potency [10] | Potency [11] | Potency (Aromatase (Homo sapiens))
active: Potency [12] 54.5 µM

CCN(C(=O)N(CC)c1ccccc1)c1ccccc1
active: Potency [12] 7.7 µM
inactive: Potency [1] | Potency [8] | Potency [9] | Potency [10] | Potency [11] | Potency [15] | Potency (Aromatase (Homo sapiens))
